# Reference: PubChem BioAssay AID504467 (National Center for Advancing Translational Sciences (NCATS), 2011)
# About 7,700 (2.3%) of roughly 330,000 compounds were called active. About 26% were inconclusive and are not listed. Many of the other results were omitted from the sample, so actives are more common in it than they were. Unmarked numbers belong to inactive results. The call rests on the fitted dose curve; in most records, active means well fitted inhibition curve with a large enough effect; inconclusive means small, poorly fitted or top-dose-only effect, or effect the other way; inactive means flat fitted curve, though single readings scatter.
# Experiment: qHTS screen for small molecules that inhibit ELG1-dependent DNA repair in human embryonic kidney (HEK293T) cells expressing luciferase-tagged ELG1; further: nearly all actives have a fitted effect of over 55% in size
# Conditions: HEK293T ELG1-luciferase reporter, luminescence, 16 h, DNA damage induced by 5-fluorouridine; series mostly up to 46.1 µM; activity change, negative = inhibition: at the top concentration
# Summary of the method: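 HEK293T cells expressing luciferase-tagged ELG1 (2,000/well) received 5-Fluorouridine plus compound or DMSO for 16 hr at 37 °C. Luciferase was read by ONE-Glo luminescence after 30 min at room temperature.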
# On the % scale 0 is the no-effect control and ±100 the full control effect; potency means the concentration at half of the fitted maximal effect.
Compound,Potency,"activity change, negative = inhibition"
Nc1nc(NCc2ccccc2)n(-c2ccccc2)n1,–,3.41%
COc1ccccc1N1CCN(C(=O)c2ccc(S(=O)(=O)N3CCCCC3)cc2)CC1,–,-21.4%
C=C1CCC(N(O)c2cc(C)on2)C(=C)CCC2C1CC2(C)C (stereo not drawn),–,13.3%
Cc1ccc(NC(=O)c2cccc(S(=O)(=O)N3CCCc4ccccc43)c2)nc1,18.3 µM (active),–
CSc1nc(C)cc(SC(C(C)=O)C(=O)Nc2ccccc2)n1 (stereo not drawn),–,4.04%
CCOc1ccc(-n2c(SCC(=O)OC)nc3sc4c(c3c2=O)CCN(C)C4)cc1,–,7.61%
CC(C)C(=O)NC(=S)Nc1ccccc1F,–,3.5%
CCCn1c(C(C)Nc2nc(-c3ccc(C)cc3)cs2)nc2cc(Cl)c(N3CCCCC3)cc21 (stereo not drawn),–,16.4%
Cc1ccc(S(=O)(=O)Nc2nc3ccccc3s2)cc1[N+](=O)[O-],–,0.096%
O=c1c2c(ncn1Cc1ccccc1)nc1n2CCC1,–,2.62%
N#Cc1ccccc1S(=O)(=O)N1CCN(Cc2c(O)ccc3ccccc23)CC1,–,-3.58%
COc1ccc(CCNC(=S)N2CCN(S(=O)(=O)c3ccc(F)cc3)CC2)cc1,–,15.3%
COc1ccc2[nH]c(C)c(CCN(Cc3cccs3)C(=S)Nc3ccccc3OC)c2c1,13 µM (active),–
O=C(c1cc(=O)c2ccccc2o1)N1CCN(c2ccccc2)CC1,–,-2.94%
Cc1ccc(NC(=O)CN(C)C(=O)c2cccc(S(=O)(=O)N3CCCC3)c2)cc1,–,7.43%
Cc1cccc(OCC(O)Cn2c(N3CCCCC3)nc3c2c(=O)[nH]c(=O)n3C)c1 (stereo not drawn),–,-12.2%
Cc1cc(C)c(-c2csc(NC(=O)CCCc3nc4ccccc4c(=O)[nH]3)n2)c(C)c1,5.17 µM (active),–
CCc1cc2c(N3CCN(c4nnc(CC)s4)CC3)ncnc2s1,18.4 µM (active),–
COc1ccc(CN2C3CCCC2CC(NC(=O)c2cccc(F)c2)C3)cc1 (stereo not drawn),–,7.95%
CCN(CC(=O)Nc1cccc(S(=O)(=O)N2CCCCC2)c1)Cc1ccccc1,–,-1.55%
CCOC(=O)C1CCCN(C(=O)c2ccc(C)c(S(=O)(=O)N3CCCCC3)c2)C1 (stereo not drawn),–,-20.4%

Compound,Potency,"activity change, negative = inhibition"
Cc1ccc(OCCNC(=O)CN2C(=O)NC3(CCCC3)C2=O)cc1,–,1.29%
COc1ccc(NC(=O)c2sc(N)nc2-c2ccccc2)cc1,–,-2.97%
COc1cccc(CNC(=O)CN2C(=O)NC(Cc3ccccc3)(c3ccccc3)C2=O)c1 (stereo not drawn),–,-5.01%
Cc1cc(C)c(S(=O)(=O)n2cc(C(C)C(N)C(=O)O)c3ccccc32)c(C)c1 (stereo not drawn),–,5.41%
Cc1cc(-n2nc(C)cc2C)n2nc(C)c(-c3ccccc3)c2n1,–,-15.9%
COc1ccc(C(=O)NC2CCN(C(=S)Nc3ccccc3)CC2)cc1,–,4.41%
CC(C)(C)c1ccc(NC(=O)NCc2ccco2)cc1,–,29.5%
COc1ccccc1NC(=O)C1CCCN(c2cc(C)nc3ncnn23)C1 (stereo not drawn),–,1.9%
CN(CC1CCCO1)S(=O)(=O)c1ccc(C(=O)Nc2ccc(F)cc2)cc1 (stereo not drawn),4.11 µM (active),–
COc1cc(-c2nc(S(=O)(=O)c3ccc(Cl)cc3)c(N(C)C)o2)cc(OC)c1OC,8.2 µM (active),–
CCCCNc1nc2c(c(=O)n(C)c(=O)n2C)n1Cc1cccc(OC)c1,5.17 µM (active),–
CCn1c(=O)c(=O)n(CC)c2cc(S(=O)(=O)N3CCc4ccccc43)ccc21,–,3.09%
COc1cc([N+](=O)[O-])ccc1NC(=S)N1CCN(c2ccccn2)CC1,–,-8.41%
CCC(CO)Oc1cc(NC(=O)c2ccc(Cl)cc2)c2ncn(C(C)C)c2c1 (stereo not drawn),–,0%
COC(=O)[C@]1(CC(C)C)N[C@H](c2ccc(SC3CCCCC3)cc2)[C@@H]2C(=O)N(C)C(=O)[C@@H]21,–,-17.4%
O=C1COc2ccc(C(=O)CSc3ccc(Br)cc3)cc2N1,–,-17%
CC(CNC(=O)Cn1cnc2c(OCc3ccccc3)ncnc21)c1ccccc1 (stereo not drawn),–,-6.48%
CCCc1nc(SCC(=O)N2CCCC2)c2c(=O)n(C)c(=O)n(C)c2n1,–,-27.9%
CCOc1ccc(CCNC(=O)COC(=O)c2c(OC)cccc2OC)cc1OCC,–,-5.36%
O=C(Nc1nnc(C2=COCCO2)o1)c1ccc([N+](=O)[O-])s1,–,-9.08%
COc1cccc(CNC(=O)C2CCCN(S(=O)(=O)N3CC(C)CC(C)C3)C2)c1 (stereo not drawn),–,7.78%

Compound,Potency,"activity change, negative = inhibition"
O=C(COC(=O)CCCN1C(=O)c2cccc3cccc(c23)C1=O)NC1CCS(=O)(=O)C1 (stereo not drawn),–,16.1%
COc1cc2ccccc2cc1C(=O)N(CCN(C)C)c1nc2c(F)cccc2s1,–,-23.6%
O=C(c1cccc(C(=O)N2CCN(c3ccc(F)cc3)CC2)c1)N1CCN(c2ccc(F)cc2)CC1,18.4 µM (active),–
CCOC(=O)C1CCN(c2ncnc3c2c(-c2ccccc2)cn3-c2ccc(C)cc2)CC1,14.6 µM (active),–
CCNS(=O)(=O)c1ccc(CCC(=O)N2CCN(c3cc(Cl)ccc3C)CC2)cc1,11.6 µM (active),–
Cc1ccc(CN2CC(C(=O)N3CCN(S(=O)(=O)c4ccccc4)CC3)CC2=O)cc1 (stereo not drawn),–,3.98%
Cc1ccc(C(=O)O)cc1NC(=O)c1ccc(Cn2nc(C)c(Cl)c2C)o1,–,4.59%
CCCSC(=S)NC1CCS(=O)(=O)C1 (stereo not drawn),23.1 µM (active),–
CC(C)(C)c1ccc(C(=O)N2CCN(CCNC(=O)C(=O)Nc3ccc(F)cc3)CC2)cc1,–,-5.49%
O=C(NC1CCCCC1)C1CCCN(S(=O)(=O)c2cccs2)C1 (stereo not drawn),–,7.89%
O=S1(=O)CCC(NC(=S)SCc2ccccc2Br)C1 (stereo not drawn),–,15.4%
COc1cc(/C=N\NC(=O)CNC(=O)c2cccc([N+](=O)[O-])c2)ccc1O,–,-5.46%
COc1cccc(N(CC(=O)NC2CCCC2)C(=O)Cn2nnc(-c3ccc(C)o3)n2)c1,–,9.25%
O=C(COc1ccccc1F)NNC(=O)c1cc(Br)ccc1Cl,–,16.7%
COc1cc2ccccc2cc1C(=O)Nc1ccc(N2CCOCC2)cc1,–,0.106%
CC[C@]1(c2ccccc2OC)C(=O)N(C(=O)OC)N1C(=O)OC,–,4.37%
COc1cc(C(O)c2nc3ccccc3n2C)cc(OC)c1OC (stereo not drawn),–,5.28%
Cc1noc(C)c1C(=O)NCC1COc2ccccc2O1 (stereo not drawn),–,0.0743%
COc1cc2c(cc1OC)CN(C(=O)c1cc(=O)c3ccccc3o1)CC2,8.2 µM (active),–
O=C(Cc1ccccc1)Nc1ccc(NC(=O)c2cccnc2)cc1,–,2.94%
O=C(CSCc1ccc(Cl)cc1)N1CCN(Cc2ccc3c(c2)OCO3)CC1,20.6 µM (active),–
